# Test system: Vero E6 infected with SARS-CoV-2
# Assay: morphology score (similarity to uninfected cells); higher = more like uninfected cells
# Details: 24 h
row,SMILES,morphology score
1,O=C(O)c1cc(=O)c2ccccc2[nH]1 [kynurenic-acid] (10 µM),0.122
2,O=c1[nH]c(=O)n([C@H]2C[C@H](O)[C@@H](CO)O2)cc1I [idoxuridine] (10 µM),0.0252
3,COc1cc([C@@H]2c3cc4c(cc3[C@@H](O[C@@H]3O[C@@H]5CO[C@@H](C)O[C@H]5[C@H](O)[C@H]3O)[C@H]3COC(=O)[C@H]23)OCO4)cc(OC)c1O [etoposide] (10 µM),-0.114
4,COc1ccc2[nH]c([S+]([O-])Cc3ncc(C)c(OC)c3C)nc2n1 (stereo not given) [tenatoprazole] (10 µM),0.162
5,C=CCNc1nc(NCC=C)nc(N2CCN(C(c3ccc(F)cc3)c3ccc(F)cc3)CC2)n1 [almitrine] (10 µM),0.136
6,Cc1c(Cl)cccc1S(=O)(=O)Nc1nc(CC(=O)N2CCN(C)CC2)cs1 (10 µM),-0.053
7,CCC[C@@H](NC(=O)N1C(=O)C(CC)(CC)[C@@H]1Oc1ccc(C(=O)N2CCN(C)CC2)cc1)c1ccc2c(c1)OCO2 (10 µM),0.171
8,COc1ccc(C2(CNC(=O)c3ccc(NC(=O)c4ccco4)cc3)CCOCC2)cc1 (0.833333 µM),0.269
9,CC(C)C[C@@H]1NC(=O)[C@@H](C(C)C)NC(=O)[C@@H]2CCCN2C(=O)[C@@H](CC(=O)O)NC(=O)[C@@H](Cc2c[nH]c3ccccc23)NC1=O (10 µM),0.163
10,C=CC(=O)O [acrylate] (10 µM),-0.0871
11,CCN1C(C)(C)CC(Oc2ccc(C(=O)Nc3ccc(NC(=O)Nc4cc(C(C)(C)C)on4)cc3)nc2)CC1(C)C (10 µM),-0.0181
12,N#Cc1cc(CN2CCC(Nc3ncnc4sc(Cl)cc34)CC2)ccc1F (10 µM),-0.299
13,CCC[C@H]1C(=O)N2C(N(C)C)=Nc3ccc(C)cc3N2C1=O [azapropazone] (10 µM),0.165
14,CCOC(=O)C(=O)Nc1cccc(OC)c1C(N)=O (10 µM),-0.179
15,c1ccc2c(c1)CN1CCCC1=N2 [desoxypeganine] (10 µM),0.169

# Test system: Vero E6 infected with SARS-CoV-2
# Assay: SARS-CoV-2 infection rate relative to infected DMSO; higher = more infection, active = 60 or less
# Details: 24 h
row,SMILES,SARS-CoV-2 infection rate
1,COc1cc(O)c(C(=O)c2ccccc2)cc1S(=O)(=O)O [sulisobenzone] (10 µM),109% (inactive)
2,CCCC1(CCC)CCC2(CCN(CCCN(CC)CC)C2)CC1 [atiprimod] (0.833333 µM),82.5% (inactive)
3,Nc1nc(OCc2cc(Br)cs2)c2[nH]cnc2n1 [lomeguatrib] (10 µM),104% (inactive)
4,N[C@H](C(=O)O)c1ccc(O)c(C(=O)O)c1 [3-carboxy-4-hydroxyphenylglycine-(S)] (10 µM),95% (inactive)
5,O=Nc1c(-c2c(O)[nH]c3ccccc23)[nH]c2ccccc12 [indirubin-3-monoxime] (0.833333 µM),106% (inactive)
6,O=C1Cc2cc(CCN3CCN(c4nsc5ccccc45)CC3)c(Cl)cc2N1 [ziprasidone] (10 µM),100% (inactive)
7,CCN(CC)CCCCNc1ncc2cc(-c3cc(OC)cc(OC)c3)c(NC(=O)NC(C)(C)C)nc2n1 (0.833333 µM),107% (inactive)
8,CC(=O)N[C@@H](CS)C(=O)O [acetylcysteine] (10 µM),95.5% (inactive)
9,C[C@@H]1O[C@@H](O[C@H]2[C@H](Oc3cc(O)c(C(=O)CCc4ccc(O)cc4)c(O)c3)O[C@H](CO)[C@@H](O)[C@@H]2O)[C@H](O)[C@H](O)[C@H]1O [naringin-dihydrochalcone] (10 µM),107% (inactive)
10,O=C(OC(C(F)(F)F)C(F)(F)F)N1CCC(C(O)(c2ccc3c(c2)OCO3)c2ccc3c(c2)OCO3)CC1 (10 µM),93.5% (inactive)
11,CCOC(=O)[C@H](CCc1ccccc1)N[C@@H](C)C(=O)N1Cc2ccccc2C[C@H]1C(=O)O [quinapril] (10 µM),109% (inactive)
12,CC(C)(C#N)c1ccc(N2C(=O)OCc3cnc4ccc(-c5cnc6ccccc6c5)cc4c32)cc1 (10 µM),104% (inactive)
13,COc1cc(CCc2cc(NC(=O)c3ccc(N4CC(C)NC(C)C4)cc3)n[nH]2)cc(OC)c1 (stereo not given) (10 µM),79.5% (inactive)
14,OCc1ccccc1O [salicyl-alcohol] (10 µM),106% (inactive)
15,N[C@@H](Cc1ccc(O)cc1)C(=O)O [plovamer-acetate] (10 µM),108% (inactive)
16,C[C@@H](c1ncncc1F)[C@](O)(Cn1cncn1)c1ccc(F)cc1F [voriconazole] (10 µM),101% (inactive)
17,CCC(C(=O)O)c1ccc(CC(C)C)cc1 (stereo not given) [butibufen] (10 µM),108% (inactive)
18,CC(CC(C(N)=O)(c1ccccc1)c1ccccc1)N(C)C (stereo not given) [aminopentamide] (10 µM),104% (inactive)
19,CO[C@@H]1COCC[C@@H]1N[C@@H]1CC[C@@](C(=O)N2CCc3ncc(C(F)(F)F)cc3C2)(C(C)C)C1 (10 µM),113% (inactive)
20,O=C(O)c1ccc2nc(-c3cc(Cl)cc(Cl)c3)oc2c1 [tafamidis-meglumine] (10 µM),90.5% (inactive)

row,SMILES,SARS-CoV-2 infection rate
1,O=C(O)Cn1nnc(-c2cc(N3CCC(Oc4cc(F)ccc4Br)CC3)no2)n1 (10 µM),104% (inactive)
2,C[C@H](N)Cn1ccc2cc(F)c(Cl)cc21 (10 µM),90.5% (inactive)
3,CN(C)c1ccc(/C=C2\CCCN=C2c2cccnc2)cc1 [DMAB-anabaseine] (10 µM),96.5% (inactive)
4,CCC(=O)O[C@@](Cc1ccccc1)(c1ccccc1)[C@@H](C)CN(C)C [levopropoxyphene] (10 µM),109% (inactive)
5,CC(=O)NCCCCCC(=O)O [acexamic-acid] (10 µM),112% (inactive)
6,O=C(O)c1cc(=O)c2ccccc2[nH]1 [kynurenic-acid] (10 µM),97% (inactive)
7,O=c1[nH]c(=O)n([C@H]2C[C@H](O)[C@@H](CO)O2)cc1I [idoxuridine] (10 µM),108% (inactive)
8,COc1cc([C@@H]2c3cc4c(cc3[C@@H](O[C@@H]3O[C@@H]5CO[C@@H](C)O[C@H]5[C@H](O)[C@H]3O)[C@H]3COC(=O)[C@H]23)OCO4)cc(OC)c1O [etoposide] (10 µM),104% (inactive)
9,COc1ccc2[nH]c([S+]([O-])Cc3ncc(C)c(OC)c3C)nc2n1 (stereo not given) [tenatoprazole] (10 µM),105% (inactive)
10,C=CCNc1nc(NCC=C)nc(N2CCN(C(c3ccc(F)cc3)c3ccc(F)cc3)CC2)n1 [almitrine] (10 µM),101% (inactive)
11,Cc1c(Cl)cccc1S(=O)(=O)Nc1nc(CC(=O)N2CCN(C)CC2)cs1 (10 µM),110% (inactive)
12,CCC[C@@H](NC(=O)N1C(=O)C(CC)(CC)[C@@H]1Oc1ccc(C(=O)N2CCN(C)CC2)cc1)c1ccc2c(c1)OCO2 (10 µM),109% (inactive)
13,COc1ccc(C2(CNC(=O)c3ccc(NC(=O)c4ccco4)cc3)CCOCC2)cc1 (0.833333 µM),93% (inactive)
14,CC(C)C[C@@H]1NC(=O)[C@@H](C(C)C)NC(=O)[C@@H]2CCCN2C(=O)[C@@H](CC(=O)O)NC(=O)[C@@H](Cc2c[nH]c3ccccc23)NC1=O (10 µM),103% (inactive)
15,C=CC(=O)O [acrylate] (10 µM),109% (inactive)
16,CCN1C(C)(C)CC(Oc2ccc(C(=O)Nc3ccc(NC(=O)Nc4cc(C(C)(C)C)on4)cc3)nc2)CC1(C)C (10 µM),101% (inactive)
17,N#Cc1cc(CN2CCC(Nc3ncnc4sc(Cl)cc34)CC2)ccc1F (10 µM),116% (inactive)
18,CCC[C@H]1C(=O)N2C(N(C)C)=Nc3ccc(C)cc3N2C1=O [azapropazone] (10 µM),94% (inactive)
19,CCOC(=O)C(=O)Nc1cccc(OC)c1C(N)=O (10 µM),102% (inactive)
20,c1ccc2c(c1)CN1CCCC1=N2 [desoxypeganine] (10 µM),94.5% (inactive)

# — the supplement of paper PMC13380429
